Here are results for 86 sequences from the supplement of paper PMC12636033.

± gives the standard deviation of the averaged measurements. In all, about 33,000 sequences were measured (“E-score (rank enrichment, -0.5 to 0.5)”: median about -0.0043, highest 2% from about 0.24 on). This is one part of a sample in which the highest values are shown more often than they occur.

This experiment relates to 2Sp-muMax20 (muMax20 with two 2,6-bis(methyl)pyridine Cys staples). The experiment in a line: PBM 8-mer E-score (E-score (rank enrichment, -0.5 to 0.5)); higher = stronger preferential binding. As to the method: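 Protein binding microarray (universal PBM chip covering all 10-mers in fixed probe flanks) with chemically synthesized human Max(13-93) bHLH-LZ analogs (not full-length Max) bearing noncanonical residues (hArg, Tha, Aib, Nle at 65) and aromatic Cys staples. Read-out per 8-mer (and its reverse complement): E-score (rank-based enrichment, -0.5 to 0.5) and Z-score of median probe intensity.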
For the sequence CATGGCAG, the “PBM 8-mer E-score” value came to 0.0778 ± 0.016.

As to CTCATTAA, the “PBM 8-mer E-score” value was 0.273 ± 0.031.

Turning to AAAATTCC, the “PBM 8-mer E-score” value was 0.0483 ± 0.056.

For CAGTAGCG, the “PBM 8-mer E-score” value was -0.205 ± 0.045.

Turning to CCCCCGCC, the “PBM 8-mer E-score” value came to -0.0595 ± 0.056.

GCGTGTTA: the “PBM 8-mer E-score” value was 0.103 ± 0.02.

For ACGTCAGT, the “PBM 8-mer E-score” value is -0.191 ± 0.0086.

As for ATAGTATA, the “PBM 8-mer E-score” value was found to be 0.11 ± 0.035.

GTTTAATA: the “PBM 8-mer E-score” value was 0.203 ± 0.062.

Take AACATGTT: the “PBM 8-mer E-score” value turned out to be 0.304 ± 0.043.

For TCGATACA, the “PBM 8-mer E-score” value was 0.197 ± 0.0083.

For the sequence GCCCCAAC, the “PBM 8-mer E-score” value came to 0.267 ± 0.013.

Take ATAAGGAC: the “PBM 8-mer E-score” value was 0.0211 ± 0.092.

With GCTTGTCA, the “PBM 8-mer E-score” value is -0.15 ± 0.028.

ACGTGCCT: the “PBM 8-mer E-score” value worked out at 0.257 ± 0.045.

In the case of CTGTATCC, the “PBM 8-mer E-score” value was 0.236 ± 0.0094.

As to CACGTGAG, the “PBM 8-mer E-score” value amounted to 0.255 ± 0.005.

Turning to AGGTTGCC, the “PBM 8-mer E-score” value turned out to be -0.164 ± 0.035.

With CAAATGAG, the “PBM 8-mer E-score” value was 0.0988 ± 0.053.

For the sequence CGGAATTC, the “PBM 8-mer E-score” value is -0.121 ± 0.019.

For AGGAGGGG, the “PBM 8-mer E-score” value stood at 0.269 ± 0.0072.

As to GACTACAC, the “PBM 8-mer E-score” value is 0.016 ± 0.034.

Take AAGCATCC: the “PBM 8-mer E-score” value is -0.0641 ± 0.07.

For ACAAGCAC, the “PBM 8-mer E-score” value is -0.115 ± 0.13.

Consider AATACAAT, for which the “PBM 8-mer E-score” value was determined as 0.0568 ± 0.04.

Regarding AGGACTCA, the “PBM 8-mer E-score” value was 0.0578 ± 0.11.

For the sequence AGCGTATA, the “PBM 8-mer E-score” value was 0.0565 ± 0.04.

Consider AACGCCTT, for which the “PBM 8-mer E-score” value stood at -0.0913 ± 0.021.

Turning to AAGCTGTA, the “PBM 8-mer E-score” value was 0.168 ± 0.027.

As to CGGCGGAG, the “PBM 8-mer E-score” value was -0.149 ± 0.039.

As for CCTTCACA, the “PBM 8-mer E-score” value was 0.256 ± 0.018.

Regarding GTAATTGA, the “PBM 8-mer E-score” value was 0.0816 ± 0.034.

Consider AACAATAA, for which the “PBM 8-mer E-score” value was 0.134 ± 0.036.

Consider AACGTGTC, for which the “PBM 8-mer E-score” value is 0.0326 ± 0.036.

Consider ATGGTGCG, for which the “PBM 8-mer E-score” value was -0.0695 ± 0.038.

For the sequence GTGCAATA, the “PBM 8-mer E-score” value was 0.0506 ± 0.012.

Take ATGTTTGA: the “PBM 8-mer E-score” value is 0.176 ± 0.031.

As for GGTAAGAC, the “PBM 8-mer E-score” value worked out at -0.0928 ± 0.022.

On to CCGTGGGC, for which the “PBM 8-mer E-score” value is -0.2115 ± 0.0018.

Turning to ACCCCAGG, the “PBM 8-mer E-score” value is -0.135 ± 0.03.

For CCATGTAA, the “PBM 8-mer E-score” value was 0.122 ± 0.09.

Consider CTATAAAA, for which the “PBM 8-mer E-score” value worked out at -0.0627 ± 0.04.

Consider CACATTAG, for which the “PBM 8-mer E-score” value amounted to 0.00777 ± 0.035.

For AGCATGAC, the “PBM 8-mer E-score” value was 0.243 ± 0.051.

ACGCGAAC: the “PBM 8-mer E-score” value amounted to 0.0549 ± 0.069.

TACGTGGA: the “PBM 8-mer E-score” value is 0.0461 ± 0.0044.

As for ACAAGAGA, the “PBM 8-mer E-score” value was determined as -0.031 ± 0.039.

With AATTAATA, the “PBM 8-mer E-score” value was found to be 0.285 ± 0.03.

Turning to AAACTGTA, the “PBM 8-mer E-score” value is 0.00471 ± 0.023.

For the sequence AATGGGTC, the “PBM 8-mer E-score” value was determined as -0.00791 ± 0.0086.

As to ATTAATGA, the “PBM 8-mer E-score” value is 0.276 ± 0.074.

For the sequence ATATTATA, the “PBM 8-mer E-score” value was 0.268 ± 0.047.

With AATAGTAG, the “PBM 8-mer E-score” value is 0.0793 ± 0.083.

Turning to CAGCATGG, the “PBM 8-mer E-score” value was found to be 0.258 ± 0.074.

In the case of ATACCAGG, the “PBM 8-mer E-score” value turned out to be -0.136 ± 0.023.

For GCGCGTGA, the “PBM 8-mer E-score” value is 0.2082 ± 0.00059.

With AAATATTC, the “PBM 8-mer E-score” value was 0.249 ± 0.043.

Regarding CGTCGCGA, the “PBM 8-mer E-score” value is 0.00718 ± 0.059.

ACTGGCTC: the “PBM 8-mer E-score” value was -0.126 ± 0.031.

In the case of CTATTTAA, the “PBM 8-mer E-score” value turned out to be -0.0484 ± 0.012.

Take AACAGTAC: the “PBM 8-mer E-score” value amounted to 0.0773 ± 0.0098.

As for AGATAAAC, the “PBM 8-mer E-score” value is 0.00083 ± 0.061.

Take ACATTATC: the “PBM 8-mer E-score” value turned out to be 0.159 ± 0.038.

For the sequence CTTGACGA, the “PBM 8-mer E-score” value came out at 0.00312 ± 0.0077.

As to ATTAACAA, the “PBM 8-mer E-score” value is 0.161 ± 0.042.

Take CTGGTGTA: the “PBM 8-mer E-score” value is -0.00226 ± 0.005.

In the case of AGTTGGTC, the “PBM 8-mer E-score” value amounted to -0.13 ± 0.083.

For the sequence AAATATAC, the “PBM 8-mer E-score” value is 0.087005 ± 2.1e-05.

Regarding CCGTGACG, the “PBM 8-mer E-score” value came to -0.127 ± 0.12.

As for GACTTGTA, the “PBM 8-mer E-score” value was found to be 0.124 ± 0.17.

As to CAATATGA, the “PBM 8-mer E-score” value came to 0.189 ± 0.055.

In the case of GCGCTCCC, the “PBM 8-mer E-score” value was -0.0536 ± 0.052.

As for CGCCCCCA, the “PBM 8-mer E-score” value is -0.198 ± 0.069.

Take ACATATCG: the “PBM 8-mer E-score” value was 0.115 ± 0.042.

On to ATTAGCTC, for which the “PBM 8-mer E-score” value was 0.0373 ± 0.031.

Take CATCCCCA: the “PBM 8-mer E-score” value was 0.145 ± 0.0068.

On to CGAACATA, for which the “PBM 8-mer E-score” value stood at 0.255 ± 0.034.

For AGAACACC, the “PBM 8-mer E-score” value was 0.0163 ± 0.039.

Consider GATAAACC, for which the “PBM 8-mer E-score” value was -0.167 ± 0.039.

With ACTTGGCG, the “PBM 8-mer E-score” value is -0.143 ± 0.14.

As for GAAACGGC, the “PBM 8-mer E-score” value amounted to -0.0635 ± 0.06.

On to ACCTCTGC, for which the “PBM 8-mer E-score” value worked out at -0.0962 ± 0.11.

As to AGAACGGC, the “PBM 8-mer E-score” value was 0.0294 ± 0.038.

For ATACCATC, the “PBM 8-mer E-score” value came out at 0.237 ± 0.021.

With ATACACCC, the “PBM 8-mer E-score” value was determined as -0.00554 ± 0.027.

For the sequence AAGCTGAC, the “PBM 8-mer E-score” value was determined as -0.0135 ± 0.013.
